From the supplement of paper PMC10849652
About 7,900 targets were measured; listed, in parts, are those with a hit and a random draw of the rest. About 0.6% of all pairs of compound and target were hits.

Assays:
Experiment in all cases: log2 fold change, soluble protein after heating vs DMSO (PISA); higher = thermal stabilisation; K562 cells, 10 uM, 30 min; active = over 0.2 and 3.5 SD of the protein, either way, in both replicates (recomputed)
[1] = compound: C1=CC=C(C=C1)[C@H](COC2=CC3=C(C=C2)NC(=O)N3)NC(=O)C4=CC=CN(C4=O)CC5=CC(=C(C=C5)F)F
Procedure, shortened: (§1)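 Aliquots of K562 cells (2×10^6 cells/mL) treated with 10 μM compound for 30 min were heated for 3 min over 48°C-58°C. After pooling and extraction in PBS with 0.5% NP-40 at 4°C, soluble protein from a 21,000xg, 90 min spin was quantified by TMTpro 16plex LC-MS/MS with channel sums equalised. Thermal stability is expressed against control samples, from duplicates, as a log2 fold change.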

[2] = compound: CC1=C(SC2=C1C(=N[C@H](C3=NN=C(N32)C)CC(=O)N)C4=CC=C(C=C4)Cl)C
Procedure, shortened: as §1

[3] = compound: CC1=C2C(=CC=C1)N=C(N(C2=O)C3=CC=CC=C3C)CN4C=NC5=C(N=CN=C54)N
Procedure, shortened: as §1

[4] = compound: Cc1sc2c(c1C)C(c1ccc(Cl)cc1)=N[C@@H](CC(=O)OC(C)(C)C)c1nnc(C)n1-2
Procedure, shortened: as §1

[5] = compound: c1ccc([C@@H]2C[C@H]2NC2CCNCC2)cc1
Procedure, shortened: as §1

Measured: log2 fold change

ASNS (UniProt P08243)
inactive: [1] 0.025 | [2] 0.044 | [3] 0.027 | [4] -0.008 | [5] -0.019

ATP6AP1 (UniProt Q15904)
inactive: [1] 0.014 | [2] -0.069 | [3] -0.009 | [4] -0.055 | [5] -0.022

ARL6IP4 (UniProt Q66PJ3)
inactive: [1] 0.036 | [2] 0.027 | [3] 0.009 | [4] -0.016 | [5] -0.011

ATIC (UniProt P31939)
Sequence of UniProt P31939 (P31939 whole entry, looked up): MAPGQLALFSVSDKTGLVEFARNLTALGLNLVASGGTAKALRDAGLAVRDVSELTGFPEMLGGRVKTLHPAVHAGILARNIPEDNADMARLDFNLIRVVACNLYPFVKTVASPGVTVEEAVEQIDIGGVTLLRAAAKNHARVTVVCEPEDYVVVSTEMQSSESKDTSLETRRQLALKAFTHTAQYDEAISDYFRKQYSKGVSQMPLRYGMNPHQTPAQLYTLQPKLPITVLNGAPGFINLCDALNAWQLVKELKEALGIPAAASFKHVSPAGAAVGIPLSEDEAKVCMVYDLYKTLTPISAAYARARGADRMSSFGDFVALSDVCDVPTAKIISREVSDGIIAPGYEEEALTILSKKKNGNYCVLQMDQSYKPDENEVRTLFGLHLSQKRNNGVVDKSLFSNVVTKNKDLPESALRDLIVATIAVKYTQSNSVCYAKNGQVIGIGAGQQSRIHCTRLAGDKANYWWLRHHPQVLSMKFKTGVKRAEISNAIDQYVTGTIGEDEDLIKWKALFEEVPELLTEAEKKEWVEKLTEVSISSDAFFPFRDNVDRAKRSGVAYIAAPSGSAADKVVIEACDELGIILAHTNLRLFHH
inactive: [1] -0.023 | [2] 0.039 | [3] 0.073 | [4] -0.041 | [5] -0.012

AIP (UniProt O00170)
inactive: [1] -0.031 | [2] 0.078 | [3] 0.042 | [4] -0.004 | [5] -0.018

ARL6IP6 (UniProt Q8N6S5)
inactive: [1] -0.003 | [2] 0.113 | [3] 0.08 | [4] 0.164 | [5] 0.118

ACSL5 isoform 3 (UniProt Q9ULC5)
Sequence of UniProt Q9ULC5 (Q9ULC5 whole entry, looked up): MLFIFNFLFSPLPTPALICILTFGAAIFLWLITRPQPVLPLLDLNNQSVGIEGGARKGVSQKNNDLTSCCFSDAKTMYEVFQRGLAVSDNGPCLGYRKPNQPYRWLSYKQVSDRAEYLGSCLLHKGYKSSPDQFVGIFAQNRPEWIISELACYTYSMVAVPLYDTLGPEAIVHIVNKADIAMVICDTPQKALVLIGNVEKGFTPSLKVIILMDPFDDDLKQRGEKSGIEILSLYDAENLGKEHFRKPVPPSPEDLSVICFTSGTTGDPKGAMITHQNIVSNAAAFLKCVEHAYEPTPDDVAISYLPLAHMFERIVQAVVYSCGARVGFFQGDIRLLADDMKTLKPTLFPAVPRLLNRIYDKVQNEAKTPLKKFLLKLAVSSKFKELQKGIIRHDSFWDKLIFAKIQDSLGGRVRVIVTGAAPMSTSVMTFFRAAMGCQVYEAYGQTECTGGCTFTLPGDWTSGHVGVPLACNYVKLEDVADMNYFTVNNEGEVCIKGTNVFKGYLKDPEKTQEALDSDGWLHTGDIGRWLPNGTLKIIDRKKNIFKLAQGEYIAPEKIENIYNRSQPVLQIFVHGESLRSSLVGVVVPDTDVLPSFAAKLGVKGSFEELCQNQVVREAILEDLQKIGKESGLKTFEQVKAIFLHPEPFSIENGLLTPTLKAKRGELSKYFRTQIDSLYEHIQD
inactive: [1] -0.024 | [2] 0.043 | [3] 0.101 | [4] 0.057 | [5] -0.178

AP2S1 (UniProt P53680)
Sequence of UniProt P53680 (P53680 whole entry, looked up): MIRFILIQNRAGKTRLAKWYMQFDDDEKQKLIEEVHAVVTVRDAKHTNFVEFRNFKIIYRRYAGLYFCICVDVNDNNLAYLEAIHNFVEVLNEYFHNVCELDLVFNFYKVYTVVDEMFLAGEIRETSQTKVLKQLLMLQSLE
inactive: [1] -0.013 | [2] -0.007 | [3] -0.036 | [4] 0.037 | [5] 0.043

ATF1 (UniProt P18846)
active: [5] -0.391
inactive: [1] -0.054 | [2] 0.11 | [3] -0.001 | [4] -0.014

BRD8 (UniProt Q9H0E9)
inactive: [1] 0.027 | [2] -0.009 | [3] 0.023 | [4] 0.009 | [5] 0.021

ACADM isoform 2 (UniProt P11310)
inactive: [1] 0.007 | [2] 0.024 | [3] -0.015 | [4] -0.016 | [5] -0.031

ATP6V0A1 isoform 3 (UniProt Q93050)
inactive: [1] 0.115 | [2] -0.07 | [3] 0.005 | [4] -0.07 | [5] -0.149

ALDH6A1 (UniProt Q02252)
inactive: [1] 0.082 | [2] 0.124 | [3] 0.128 | [4] -0.07 | [5] 0.019

ALDH1B1 (UniProt P30837)
inactive: [1] 0.037 | [2] 0.064 | [3] 0.013 | [4] -0.047 | [5] 0.009

BST2 (UniProt Q10589)
Sequence of UniProt Q10589 (Q10589 whole entry, looked up): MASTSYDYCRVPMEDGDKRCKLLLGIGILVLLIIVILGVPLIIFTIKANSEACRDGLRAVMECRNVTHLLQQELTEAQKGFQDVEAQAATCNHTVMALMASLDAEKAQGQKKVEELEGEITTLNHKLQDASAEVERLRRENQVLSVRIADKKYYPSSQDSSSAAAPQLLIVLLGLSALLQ
inactive: [1] 0.056 | [2] 0.019 | [3] -0.012 | [4] 0.068 | [5] 0.055

AARSD1 isoform 3 (UniProt Q9BTE6)
inactive: [1] -0.053 | [2] -0.068 | [3] 0.039 | [4] 0.047 | [5] 0.023

ACP1 isoform 2 (UniProt P24666)
Sequence of UniProt P24666 (P24666 whole entry, looked up): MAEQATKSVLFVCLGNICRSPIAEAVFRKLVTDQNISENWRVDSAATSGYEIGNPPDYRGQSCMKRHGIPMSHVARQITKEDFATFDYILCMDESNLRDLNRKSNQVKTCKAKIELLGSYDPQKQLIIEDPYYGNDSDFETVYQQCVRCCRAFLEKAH
inactive: [1] -0.107 | [2] -0.028 | [3] 0.004 | [4] 0.028 | [5] 0.022

ARGLU1 (UniProt Q9NWB6)
inactive: [1] 0.072 | [2] -0.117 | [3] -0.013 | [4] 0.01 | [5] 0.096

AAR2 (UniProt Q9Y312)
inactive: [1] 0.024 | [2] 0.08 | [3] -0.053 | [4] 0.069 | [5] -0.012

ATG9A (UniProt Q7Z3C6)
inactive: [1] 0.018 | [2] 0.014 | [3] 0.021 | [4] -0.028 | [5] -0.05

AK6 (UniProt Q9Y3D8)
inactive: [1] -0.043 | [2] 0.042 | [3] 0.2 | [4] -0.014 | [5] -0.008

ADAMTS5 (UniProt Q9UNA0)
inactive: [1] 0.149 | [2] 0.106 | [3] 0.152 | [4] -0.076 | [5] -0.028

APLP2 (UniProt Q06481)
inactive: [1] 0.003 | [2] -0.003 | [3] 0 | [4] 0.036 | [5] 0.038

BSCL2 isoform 4 (UniProt Q96G97)
inactive: [1] -0.07 | [2] 0.106 | [3] -0.084 | [4] 0.027 | [5] -0.127

ARFIP1 (UniProt P53367)
inactive: [1] 0.04 | [2] 0.042 | [3] 0.051 | [4] -0.065 | [5] -0.03

BRIP1 (UniProt Q9BX63)
inactive: [1] 0.042 | [2] -0.005 | [3] 0 | [4] -0.042 | [5] 0.122

AGPAT3 isoform 3 (UniProt Q9NRZ7)
inactive: [1] -0.012 | [2] 0.064 | [3] 0.021 | [4] -0.048 | [5] -0.024

ASS1 (UniProt P00966)
inactive: [1] -0.099 | [2] -0.036 | [3] 0.032 | [4] -0.141 | [5] -0.146

AKR1C2 (UniProt P52895)
Sequence of UniProt P52895 (P52895 whole entry, looked up): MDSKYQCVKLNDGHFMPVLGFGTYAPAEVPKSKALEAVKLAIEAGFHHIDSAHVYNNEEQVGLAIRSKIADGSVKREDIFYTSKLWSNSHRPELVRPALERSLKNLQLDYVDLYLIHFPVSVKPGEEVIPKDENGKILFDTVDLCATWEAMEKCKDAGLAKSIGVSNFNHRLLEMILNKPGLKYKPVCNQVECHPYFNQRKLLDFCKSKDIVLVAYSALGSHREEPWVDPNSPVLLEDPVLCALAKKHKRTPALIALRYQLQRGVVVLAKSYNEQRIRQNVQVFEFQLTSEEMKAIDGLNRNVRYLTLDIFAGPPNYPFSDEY
inactive: [1] 0 | [2] -0.04 | [3] 0.086 | [4] 0.057 | [5] -0.011

BID isoform 2 (UniProt P55957)
Sequence of UniProt P55957 (P55957 whole entry, looked up): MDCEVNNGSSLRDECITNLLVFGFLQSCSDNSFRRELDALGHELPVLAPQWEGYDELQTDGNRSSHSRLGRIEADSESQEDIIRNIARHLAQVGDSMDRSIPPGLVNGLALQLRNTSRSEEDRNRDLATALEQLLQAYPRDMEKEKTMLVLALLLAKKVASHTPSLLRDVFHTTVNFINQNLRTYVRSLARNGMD
inactive: [1] -0.036 | [2] 0.059 | [3] 0.081 | [4] -0.076 | [5] -0.053

ARHGAP4 isoform 2 (UniProt P98171)
inactive: [1] 0.211 | [2] -0.101 | [3] -0.069 | [4] -0.122 | [5] 0.008

ACBD6 (UniProt Q9BR61)
inactive: [1] -0.033 | [2] 0.087 | [3] 0.1 | [4] -0.072 | [5] 0.073

ACTR1B (UniProt P42025)
inactive: [1] -0.049 | [2] 0.105 | [3] 0.034 | [4] 0.028 | [5] -0.029

ANKRD29 (UniProt Q8N6D5)
inactive: [1] -0.012 | [2] 0.199 | [3] 0.248 | [4] -0.029 | [5] -0.079

ATP6V1F isoform 2 (UniProt Q16864)
Sequence of UniProt Q16864 (Q16864 whole entry, looked up): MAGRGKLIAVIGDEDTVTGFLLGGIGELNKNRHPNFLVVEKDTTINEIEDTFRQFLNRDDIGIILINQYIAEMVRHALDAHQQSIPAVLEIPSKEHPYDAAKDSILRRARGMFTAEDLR
inactive: [1] 0.015 | [2] -0.144 | [3] -0.138 | [4] -0.126 | [5] 0.02

ATP6V1C1 (UniProt P21283)
Sequence of UniProt P21283 (P21283 whole entry, looked up): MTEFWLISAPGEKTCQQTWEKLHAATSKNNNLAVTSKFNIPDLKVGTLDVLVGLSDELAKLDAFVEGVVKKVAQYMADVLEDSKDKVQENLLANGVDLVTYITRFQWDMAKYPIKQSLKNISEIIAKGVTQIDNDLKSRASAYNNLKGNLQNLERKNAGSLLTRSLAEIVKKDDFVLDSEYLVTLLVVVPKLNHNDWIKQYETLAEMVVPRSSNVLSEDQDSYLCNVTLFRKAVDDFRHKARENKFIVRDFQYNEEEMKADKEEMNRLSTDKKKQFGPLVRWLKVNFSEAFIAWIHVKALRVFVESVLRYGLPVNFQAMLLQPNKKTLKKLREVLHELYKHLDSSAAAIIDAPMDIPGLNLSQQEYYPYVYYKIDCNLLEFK
inactive: [1] -0.011 | [2] 0.004 | [3] 0.05 | [4] -0.002 | [5] -0.039

ACIN1 (UniProt Q9UKV3)
inactive: [1] 0.003 | [2] 0.095 | [3] 0.038 | [4] 0.023 | [5] -0.018

APH1A (UniProt Q96BI3)
Sequence of UniProt Q96BI3 (Q96BI3 whole entry, looked up): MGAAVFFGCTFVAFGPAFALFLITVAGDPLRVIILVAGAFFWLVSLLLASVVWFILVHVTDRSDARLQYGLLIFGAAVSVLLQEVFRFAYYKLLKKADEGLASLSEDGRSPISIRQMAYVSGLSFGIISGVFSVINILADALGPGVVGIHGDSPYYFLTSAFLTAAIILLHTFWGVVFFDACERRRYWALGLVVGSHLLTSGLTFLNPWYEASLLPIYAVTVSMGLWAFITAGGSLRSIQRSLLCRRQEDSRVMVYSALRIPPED
inactive: [1] -0.015 | [2] 0.009 | [3] -0.21 | [4] -0.08 | [5] -0.153

ATF7 isoform 6 (UniProt P17544)
inactive: [1] -0.097 | [2] 0 | [3] -0.187 | [4] 0.184 | [5] -0.034

ACOX3 (UniProt O15254)
inactive: [1] 0.015 | [2] 0.238 | [3] -0.185 | [4] 0.131 | [5] 0.077

ADAM15 (UniProt Q13444)
inactive: [1] -0.041 | [2] 0.059 | [3] 0.096 | [4] 0.08 | [5] 0

ALG3 (UniProt Q92685)
inactive: [1] -0.061 | [2] 0.019 | [3] 0.072 | [4] 0.054 | [5] -0.026

BLVRB (UniProt P30043)
Sequence of UniProt P30043 (P30043 whole entry, looked up): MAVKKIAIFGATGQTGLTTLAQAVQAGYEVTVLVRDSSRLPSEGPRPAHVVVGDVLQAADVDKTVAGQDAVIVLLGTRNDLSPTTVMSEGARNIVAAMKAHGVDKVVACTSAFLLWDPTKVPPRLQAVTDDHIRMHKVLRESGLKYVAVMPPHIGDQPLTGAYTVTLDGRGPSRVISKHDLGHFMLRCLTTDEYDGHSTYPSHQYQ
inactive: [1] -0.029 | [2] 0.027 | [3] -0.01 | [4] -0.006 | [5] 0.013

ARHGAP25 isoform 4 (UniProt P42331)
inactive: [1] -0.181 | [2] -0.171 | [3] -0.173 | [4] -0.018 | [5] 0.109

AKT2 (UniProt P31751)
Sequence of UniProt P31751 (P31751 whole entry, looked up): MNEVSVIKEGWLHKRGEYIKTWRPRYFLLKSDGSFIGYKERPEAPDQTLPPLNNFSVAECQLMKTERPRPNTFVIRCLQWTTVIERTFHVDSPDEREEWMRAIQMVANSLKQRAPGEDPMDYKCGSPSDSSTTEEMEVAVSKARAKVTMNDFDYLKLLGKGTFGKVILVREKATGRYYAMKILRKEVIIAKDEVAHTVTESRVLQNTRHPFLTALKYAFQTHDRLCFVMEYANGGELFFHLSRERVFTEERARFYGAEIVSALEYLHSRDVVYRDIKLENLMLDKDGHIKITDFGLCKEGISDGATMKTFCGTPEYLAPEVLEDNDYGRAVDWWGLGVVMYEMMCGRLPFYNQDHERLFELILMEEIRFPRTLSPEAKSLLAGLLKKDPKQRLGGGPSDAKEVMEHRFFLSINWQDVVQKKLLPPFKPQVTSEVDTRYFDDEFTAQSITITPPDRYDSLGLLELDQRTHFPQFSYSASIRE
inactive: [1] -0.124 | [2] 0.055 | [3] 0.061 | [4] 0.009 | [5] -0.028

BRD2 isoform 2 (UniProt P25440)
active: [2] 2.34 | [4] 2.33
inactive: [1] -0.257 | [3] 0.092 | [5] 0.029

ARL2BP (UniProt Q9Y2Y0)
Sequence of UniProt Q9Y2Y0 (Q9Y2Y0 whole entry, looked up): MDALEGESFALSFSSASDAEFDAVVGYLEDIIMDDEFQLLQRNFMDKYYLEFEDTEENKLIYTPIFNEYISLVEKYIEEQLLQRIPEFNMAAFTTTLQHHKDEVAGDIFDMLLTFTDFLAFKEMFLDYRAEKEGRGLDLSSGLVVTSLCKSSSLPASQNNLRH
inactive: [1] -0.076 | [2] 0 | [3] 0.14 | [4] 0.069 | [5] 0.017

AKT1 (UniProt P31749)
inactive: [1] -0.068 | [2] 0.018 | [3] 0.034 | [4] 0.042 | [5] -0.072

ACADVL isoform 3 (UniProt P49748)
inactive: [1] 0.019 | [2] 0.05 | [3] 0.009 | [4] -0.011 | [5] -0.018

ATP2A3 isoform 2 (UniProt Q93084)
Sequence of UniProt Q93084 (Q93084 whole entry, looked up): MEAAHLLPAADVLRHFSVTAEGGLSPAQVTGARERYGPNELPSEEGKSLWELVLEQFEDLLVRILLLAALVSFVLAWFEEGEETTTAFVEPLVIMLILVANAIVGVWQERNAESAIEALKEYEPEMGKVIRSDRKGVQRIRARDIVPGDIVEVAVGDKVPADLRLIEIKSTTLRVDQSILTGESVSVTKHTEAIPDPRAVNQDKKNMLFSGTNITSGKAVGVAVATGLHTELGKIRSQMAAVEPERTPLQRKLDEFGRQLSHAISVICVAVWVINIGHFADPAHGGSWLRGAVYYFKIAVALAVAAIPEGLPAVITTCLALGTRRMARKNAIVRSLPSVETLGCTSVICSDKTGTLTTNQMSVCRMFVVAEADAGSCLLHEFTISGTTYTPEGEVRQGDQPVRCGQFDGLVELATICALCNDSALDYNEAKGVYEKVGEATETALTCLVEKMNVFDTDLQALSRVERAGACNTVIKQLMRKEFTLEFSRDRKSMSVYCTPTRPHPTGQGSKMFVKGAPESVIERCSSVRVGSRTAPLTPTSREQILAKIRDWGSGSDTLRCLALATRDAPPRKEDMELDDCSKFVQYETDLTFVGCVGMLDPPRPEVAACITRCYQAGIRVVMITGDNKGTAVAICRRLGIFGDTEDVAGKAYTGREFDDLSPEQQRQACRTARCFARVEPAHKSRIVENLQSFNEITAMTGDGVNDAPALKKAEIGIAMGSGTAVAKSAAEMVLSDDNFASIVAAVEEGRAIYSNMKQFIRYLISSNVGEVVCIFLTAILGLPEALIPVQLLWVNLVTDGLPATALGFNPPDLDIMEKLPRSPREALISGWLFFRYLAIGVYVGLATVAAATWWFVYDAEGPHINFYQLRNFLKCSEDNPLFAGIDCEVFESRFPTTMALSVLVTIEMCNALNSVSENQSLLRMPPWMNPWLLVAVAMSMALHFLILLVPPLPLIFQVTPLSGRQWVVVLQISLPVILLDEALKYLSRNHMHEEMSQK
inactive: [1] -0.01 | [2] 0.035 | [3] 0.036 | [4] -0.002 | [5] 0.01

ACACB (UniProt O00763)
inactive: [1] -0.044 | [2] -0.053 | [3] 0.025 | [4] 0.084 | [5] 0.007

ABCC5 (UniProt O15440)
inactive: [1] -0.034 | [2] 0.082 | [3] -0.02 | [4] -0.001 | [5] -0.025
